Where a name gives a salt, the structure may show the parent alone. ± gives the standard deviation of the averaged measurements.

The subject of this experiment is E. coli TESEC Mtb Asd. Nature of the experiment: growth (OD600 after 10 h); higher = more growth (less inhibition). The conditions noted are these: arabinose induction (level): Low; compound 0.1 mM; raw OD600 reference: median of DMSO wells 0.417, cell-free background 0.041. As to the method:
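TESEC E. coli strains in which the native enzyme is deleted and replaced by arabinose-inducible Mtb Asd, DapB, CysH or TrpD, each grown in its selective medium. Strains were screened against the Prestwick library at 0.1 mM and 1% DMSO in 384-well format at low and high arabinose induction. Growth is read as OD600 after 10 h in triplicate.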
In turn, `O=C1CC2(CCCC2)CC(=O)N1CCCCN1CCN(c2ncccn2)CC1` [Buspirone hydrochloride] yielded a growth of 0.439 ± 0.046.

Compound `CC[C@]12CCCN3CCc4c(n(c5ccccc45)[C@@](O)(C(=O)OC)C1)[C@@H]32` [Vincamine] returned a growth of 0.456 ± 0.006.

For `N#CC(c1ccc(Cl)cc1)c1c(Cl)cc(-n2ncc(=O)[nH]c2=O)cc1Cl` (stereo unspecified) [Diclazuril], the growth was determined as 0.0482 ± 0.002.

`CCOC(=O)[C@H](CCc1ccccc1)N[C@H]1CCc2ccccc2N(CC(=O)O)C1=O` [Benazepril HCl] showed a growth of 0.36 ± 0.066.

As for `C[C@H](CCC(=O)O)[C@H]1CC[C@H]2[C@@H]3[C@H](O)C[C@@H]4C[C@H](O)CC[C@]4(C)[C@H]3CC[C@]12C` [Chenodiol], the growth turned out to be 0.289 ± 0.049.

In turn, `CC(=O)CC(c1ccccc1)c1c(O)c2ccccc2oc1=O` (stereo unspecified) [Warfarin] came in with a growth of 0.391 ± 0.072.

In turn, `O=C1CN(/N=C/c2ccc(-c3ccc([N+](=O)[O-])cc3)o2)C(=O)N1` [Dantrolene sodium salt] yielded a growth of 0.258 ± 0.013.

As for `Nc1nc2c(ncn2COC(CO)CO)c(=O)[nH]1` [Ganciclovir], the growth stood at 0.411 ± 0.019.

Turning to `Cc1ccc(C(=O)c2cc(O)c(O)c([N+](=O)[O-])c2)cc1` [Tolcapone], the growth turned out to be 0.0521 ± 0.0091.

Compound `Fc1ccc([C@@H]2CCNC[C@H]2COc2ccc3c(c2)OCO3)cc1` [Paroxetine Hydrochloride] came in with a growth of 0.176 ± 0.0037.

For the compound `COc1ccc(CN2CCN(C(c3ccc(F)cc3)c3ccc(F)cc3)CC2)c(OC)c1OC` [Lomerizine hydrochloride], the growth worked out at 0.0562 ± 0.0023.

Take `C[C@@H]1C[C@H]2[C@@H]3CCC4=CC(=O)C=C[C@]4(C)[C@@]3(Cl)[C@@H](O)C[C@]2(C)[C@@]1(OC(=O)c1ccco1)C(=O)CCl` [Mometasone furoate]: the growth came out at 0.329 ± 0.082.

With `Cc1cccc(Nc2ccncc2S(=O)(=O)NC(=O)NC(C)C)c1` [Torsemide], the growth worked out at 0.353 ± 0.095.

In the case of `COc1nc(C)nc(Cl)c1NC1=NCCN1` [Moxonidine], the growth is 0.434 ± 0.025.

Regarding `NC(=O)c1cccnc1` [Nicotinamide], the growth stood at 0.45 ± 0.033.

Compound `NCCCC(O)(P(=O)(O)O)P(=O)(O)O` [Alendronate sodium] had a growth of 0.414 ± 0.04.

`NNC(=O)c1ccncc1` [Isoniazid] came in with a growth of 0.429 ± 0.083.

`CC(C)OC(=O)C(C)(C)Oc1ccc(C(=O)c2ccc(Cl)cc2)cc1` [Fenofibrate] registered a growth of 0.397 ± 0.039.

For `CCC[C@@H]1C[C@@H](C(=O)N[C@@H]([C@H]2O[C@H](SC)[C@H](O)[C@@H](O)[C@H]2O)[C@@H](C)O)N(C)C1` [Lincomycin hydrochloride], the growth turned out to be 0.204 ± 0.02.

In the case of `CS(=O)(=O)OCCCCOS(C)(=O)=O` [Busulfan], the growth turned out to be 0.414 ± 0.036.

The compound `CC[C@H]1OC(=O)C[C@@H](O)[C@H](C)[C@@H](O[C@@H]2O[C@H](C)[C@@H](O[C@H]3C[C@@](C)(O)[C@@H](O)[C@H](C)O3)[C@H](N(C)C)[C@H]2O)[C@@H](CC=O)C[C@@H](C)C(=O)/C=C/C(C)=C/[C@@H]1CO[C@@H]1O[C@H](C)[C@@H](O)[C@@H](OC)[C@H]1OC` [Tylosin] showed a growth of 0.0597 ± 0.0035.

(Values after the supplement of paper PMC9262897, “Low-cost anti-mycobacterial drug discovery using engineered E. coli” (Nature Communications, 2022).)
